From PubChem BioAssay AID1578 (Sanford-Burnham Center for Chemical Genomics, 2009)
The whole screen tested about 290,000 compounds, of which about 3,000 (1%) were called active. No stated cut-off is given here; in the data, active means inhibition mostly above about 36% (no sharp cut-off); inactive means mostly below about 34%. Only a selection was taken, and actives are over-represented in it overall.

Test: inhibition of NOD1-driven NF-kB reporter – cell-based, luminescence, uHTS, primary screen (AID 1578);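 further: HEK-293T reporter cells stimulated with the NOD1 agonist gamma-tri-DAP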
Settings: NOD1-driven NF-kB luciferase reporter cells, at 4 µM, active compounds read high

| Compound | inhibition |
| --- | --- |
| COc1cccc(OCc2cc(C(=O)NCc3ccc4c(c3)OCO4)no2)c1 | -60.1% (inactive) |
| CN(CC1CCN(CCc2cccc(C(F)(F)F)c2)CC1)C(=O)c1ccc(F)cc1 | 18.5% (inactive) |
| Cc1cc(Cl)cc(Cl)c1OCC(=O)NCc1ccco1 | 20.4% (inactive) |
| CCN(CC)C(=S)SC1CCCCN(C(=O)c2ccc(F)cc2)C1=O (stereo not drawn) | -8% (inactive) |
| COc1cc(Br)c(/C=C/c2ccc3cccc(O)c3n2)cc1OC | 11.8% (inactive) |
| COC(=O)c1c(NC(=O)C2CCC2)sc(C(=O)N(C)C)c1C | -8.7% (inactive) |
| O=C(COc1cccc(Cl)c1)Nc1nc(-c2ccc(S(=O)(=O)N3CCOCC3)cc2)cs1 | 53.1% (inactive) |
| CCOC(=O)N1CCC(NC(=O)CN2C(=O)CSc3nc(C)cc(C)c32)CC1 | -2.4% (inactive) |
| COc1ccc(C(=O)NC2CCCc3c2cnn3-c2cccc(C)c2C)o1 (stereo not drawn) | 0.8% (inactive) |
| Cc1ccccc1OCC(=O)N/N=C/c1ccc(N2CCOCC2)o1 | -23.5% (inactive) |
| CCC(Oc1ccccc1OC)C(=O)N1CC(=O)Nc2ccccc21 (stereo not drawn) | 29% (inactive) |
| Oc1[nH]c2ccccc2c1N=Nc1cccc(Cl)c1 | -10.3% (inactive) |
| CCOC(=O)C1CCCN(C(=O)CNC(=O)Cn2ccc3ccccc3c2=O)C1 (stereo not drawn) | -4.8% (inactive) |
| O=C(NCc1ccc2c(c1)OCO2)c1nc(S(=O)(=O)Cc2ccccc2)ncc1Cl | 16.2% (inactive) |
| C=CCC(=O)NC1CCCc2c1cnn2-c1cc(F)cc(F)c1 (stereo not drawn) | 6.1% (inactive) |
| COc1cccc(CC(=O)n2nc(N)c3cc4ccc(OC)cc4nc32)c1 | 3.9% (inactive) |
| CC(C)c1cc(NC(=O)CSc2nnc(-c3ccccc3F)n2C)on1 | 18.2% (inactive) |
| Cc1cc(C)n2nc(SCc3cccc(S(=O)(=O)N(C)C)c3)nc2n1 | 7.2% (inactive) |
| C=CCn1c2ccccc2c2nnc(SCCN3CCCCC3)nc21 | 33.2% (inactive) |
| c1ccc(-c2nnsc2Sc2ccccn2)cc1 | -52.7% (inactive) |
| Cc1cc(OCC(=O)Nc2ccncc2)ccc1Br | 49.9% (inactive) |

| Compound | inhibition |
| --- | --- |
| Cc1nn(-c2ccccc2)c(=S)n1-c1ccccc1 | -7% (inactive) |
| CCCC(=O)OC/C(O)=C(\C#N)c1nc2ccccc2[nH]1 | 105% (active) |
| O=C(CCCSc1ccc(Cl)cc1)Nc1ccccc1O | 59.4% (active) |
| CC1Cc2ccccc2N1C(=O)CSc1nnc2c(n1)[nH]c1ccc(F)cc12 (stereo not drawn) | 48.5% (active) |
| O=c1c(Cl)c(N2CCOCC2)cnn1-c1nc2ccccc2[nH]1 | -19.5% (inactive) |
| CCN1CCN(C(=O)c2cc(COc3ccc4ncccc4c3)on2)CC1 | 26.3% (inactive) |
| COC(=O)/C(=N/Nc1ccccc1)N1CCCc2ccccc21 | -10.5% (inactive) |
| CC(=O)c1ccccc1C(=O)NCc1cccnc1 | -9.2% (inactive) |
| N#CCC(=O)NNC(=S)Nc1ccccc1C(F)(F)F | 42.8% (active) |
| COc1ccc(C(=O)Nc2cc(C)on2)cc1[N+](=O)[O-] | -31.1% (inactive) |
| CCc1nc(Nc2ccc(N3CCN(C(C)=O)CC3)cc2)c2oc3ccccc3c2n1 | 7.6% (inactive) |
| Cc1ccc(S(=O)(=O)NC(=NC2CCCCC2)c2ccc(F)cc2)cc1 | -31.6% (inactive) |
| Cc1ccc(NS(=O)(=O)c2cc(NC(=O)c3cc(=O)[nH]c(=O)[nH]3)ccc2Cl)c(C)c1 | 12.4% (inactive) |
| COc1ccc(S(=O)(=O)NCc2ccccc2)cc1 | 9.2% (inactive) |
| O=C(CSCc1ccccc1)Nc1ccc(F)cc1F | 7.2% (inactive) |
| CC1CC(C)CN(c2ncnc3c2cnn3-c2ccc(Cl)cc2)C1 (stereo not drawn) | 1.3% (inactive) |
| CCC(C)NC(=O)Nc1ccc(Br)cc1 (stereo not drawn) | -16% (inactive) |
| O=C(NCc1cccnc1)/C(=C\c1ccc(-c2ccc(Br)cc2)o1)S(=O)(=O)c1ccccc1 | 106% (active) |
| CC(C)Nc1nnc(SCC(=O)Nc2ccc(F)cc2)s1 | -8.4% (inactive) |
| CC(C)CN=C(NS(=O)(=O)c1ccccc1)C(Cl)(Cl)Cl | 34.3% (inactive) |
| CC1OC2(C)OC(=N)C1(C#N)C(C#N)(C#N)C2c1ccccc1 (stereo not drawn) | -6.3% (inactive) |

| Compound | inhibition |
| --- | --- |
| CCN(CC)S(=O)(=O)c1cc([N+](=O)[O-])ccc1NNC(=O)Nc1ccccc1 | -23.4% (inactive) |
| Cc1cccc(C)c1OCC(=O)Nc1cccc(C(=O)O)c1 | -10.3% (inactive) |
| Cc1sc2nc(NCCO)[nH]c(=O)c2c1C | -16% (inactive) |
| CCCS(=O)(=O)N1CCCC(C(=O)Oc2ccc(OC)cc2)C1 (stereo not drawn) | -5.5% (inactive) |
| COc1ccc(CCNC(=O)CNC(=O)c2nn(-c3ccc(OC)c(OC)c3)c(=O)c3ccccc23)cc1OC | -4.9% (inactive) |
| CCOC(=O)c1cnc2ccc(OCC)cc2c1NCc1ccccc1 | -5.7% (inactive) |
| CNC(=O)Cc1csc2ccc(Cl)cc12 | -7.2% (inactive) |
| CC1CCN(S(=O)(=O)c2nnc(NC(=O)c3cccc([N+](=O)[O-])c3)s2)CC1 | 30.9% (inactive) |
| CC(=O)Nc1ccc(S(=O)(=O)NCc2ccc(C)cc2)cc1 | 2.4% (inactive) |
| N#C/C(=C\C=C\c1ccccc1)C(=O)NCc1ccco1 | 19.2% (inactive) |
| CN1C2CCC1/C(=C\c1ccccc1F)C(=O)/C2=C/c1ccccc1F | 34.2% (inactive) |
| CCCOc1ccc(N2C(=O)CC(N(Cc3ccco3)C(=O)CC)C2=O)cc1 (stereo not drawn) | -3.4% (inactive) |
| C=CCn1c(C)cc(C2=NNC(=NCc3ccccc3)SC2)c1C | -61.6% (inactive) |
| Cc1ccccc1-c1nsc(SCC(=O)c2ccc(Cl)cc2)n1 | -4.8% (inactive) |
| CC(=O)Nc1ccc(NC(=O)c2cc(=O)c3cc(C)c(C)cc3o2)cc1 | -7.3% (inactive) |
| CCn1ncc(NC(=O)Nc2cccc(C(F)(F)F)c2)c1C(N)=O | -12.4% (inactive) |
| COC(=O)c1ccc(NC(=O)c2ccccc2NS(C)(=O)=O)cc1 | -12% (inactive) |
| NC(=O)Nc1ccc(Cl)cc1 | 0.2% (inactive) |
| CCn1c(CC(=O)Nc2ccc(OC)cc2)nnc1SCC(=O)N1CCOCC1 | -21.2% (inactive) |
| O=C(CNC(=S)N(CCCN1CCOCC1)Cc1cccs1)NCc1ccc(Cl)cc1 | -16.7% (inactive) |
| COc1cc2c(c(O)c1OC)-c1c(cc(OC)c(OC)c1OC)C[C@@H](C)[C@@H](C)C2 | 1.8% (inactive) |
